Compound activity (PubChem BioAssay)
Sampled rows, rich in hits. Any-hit rate of the full collection: about 21%.
Cycloheximide cs: counter-screen for Shiga toxin inhibitors: cycloheximide protein synthesis inhibition; max response, %; cell reporter, cycloheximide protein synthesis inhibition counterscreen; 300,000 tested, 12% active; AID 2314; in the data active = max response mostly above about 13%, no sharp cut-off; inactive = mostly below about 14%; also: read at 38.3 µM for the half of the compounds with a filed dose; 0% is about no effect
Pf growth 48h: inhibits P. falciparum growth in the first generation, 48 h | P. falciparum luciferase growth in erythrocytes, 48 h | Potency, µM (highest dose often 28.7 µM), without a hit: at the highest dose activity change, negative = inhibition, actives largely listed as inhibitors | 310,000 tested, 5.9% active; also: potency is read from the fitted curve at half-maximal effect; % is scaled to controls: 0 for no effect and ±100 for the full control effect
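Read-out is firefly luciferase luminescence from an integrated reporter in P. falciparum, so falling signal marks reduced parasite growth. Infected erythrocytes were at 2% hematocrit and 0.1% parasitemia (final) in Albumax-supplemented RPMI 1640.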
Giardia FBPA inh: blocks Giardia fructose-bisphosphate aldolase activity | A8B2U2 | purified Giardia FBPA | Potency, µM (highest dose often 59.6 µM), without a hit: at the highest dose activity, negative = inhibition, most hits filed as inhibitors | 290,000 tested, 0.71% active | AID 2451; also: potency is read from the fitted curve at half-maximal effect; % is scaled to controls: 0 for no effect and ±100 for the full control effect; nearly all actives have a fitted effect of over 55% in size
Target sequence (A8B2U2 whole entry, looked up): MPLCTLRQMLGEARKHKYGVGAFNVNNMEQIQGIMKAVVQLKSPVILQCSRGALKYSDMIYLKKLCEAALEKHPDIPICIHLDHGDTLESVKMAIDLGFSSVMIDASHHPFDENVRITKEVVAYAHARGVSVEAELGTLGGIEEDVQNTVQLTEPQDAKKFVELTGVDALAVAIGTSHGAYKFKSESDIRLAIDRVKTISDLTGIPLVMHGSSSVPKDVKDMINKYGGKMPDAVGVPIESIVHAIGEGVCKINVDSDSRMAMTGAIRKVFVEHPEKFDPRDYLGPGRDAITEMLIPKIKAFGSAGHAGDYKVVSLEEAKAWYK
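Giardia FBPA (40 nM reagent) was preincubated 10 min at RT with compound (up to 57.5 uM final), then substrate plus GAPDH/TPI/NAD/arsenate coupling system with diaphorase/resazurin was added; resorufin fluorescence (525/598 nm) was read after 20 min.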
NS1 inh: blocks influenza NS1 protein function; Potency, µM (highest dose often 46.1 µM), without a hit: at the top dose activity, positive = more growth; 270,000 tested, 0.4% active; calls by dose curve; also: potency is read from the fitted curve at half-maximal effect; actives are rising curves; nearly all actives have a fitted effect of over 50% in size
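Compounds were scored for reversing the slow growth caused by influenza A NS1 in S. cerevisiae, measured by optical density at 600 nm. Assay medium contained 2% galactose at pH 6.0; NS1-free yeast of the same strain were the positive control.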
Pf growth 96h: P. falciparum growth inhibition at 96 hours | P. falciparum luciferase reporter growth, 96 h | Potency, µM (series often up to 28.7 µM), without a hit: top-dose activity change, negative = inhibition, hits mostly inhibitors | 320,000 tested, 6.9% active | AID 504834; also: potency is read from the fitted curve at half-maximal effect; % is scaled to controls: 0 for no effect and ±100 for the full control effect
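Infected RBCs, 2% Hct / 0.05% parasitemia final; luciferase-reporter P. falciparum; cpd 96 h, 37 C, 5% CO2; luciferase detection reagent; luminescence.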
Shiga inhibitor: Shiga toxin inhibition; Vero cells, Shiga toxin protein synthesis inhibition reporter; inhibition, % at 38.7 µM; 290,000 tested, 9.2% active; in the data active = inhibition mostly above about 28%, no sharp cut-off; inactive = mostly below about 43%; also: 0% is about no effect
Active calls of the source: *; u = inconclusive; x = no result given; [ ] = dose if it differs, or a comment. Unless noted, calls follow the shape of the dose curve; as a rule, active = well fitted curve in the direction sought with a large enough effect; inconclusive = small, poorly fitted or top-dose-only effect, or another doubt; inactive = no such curve, though single readings can be large; an effect the other way counts as inactive or inconclusive.

SMILES	Cycloheximide cs	Pf growth 48h	Giardia FBPA inh	NS1 inh	Pf growth 96h	Shiga inhibitor
CN(C(=O)COC(=O)c1sc2ccccc2c1Cl)C1CCCCC1	17	16%	3%	-18%	4%	55*
O=C(NC1CCCCCC1)c1ccc([N+](=O)[O-])s1	x	u	x	x	9.3µM*	x
O=C(Nc1ccccc1N1CCOCC1)c1cccc(Oc2ccccc2)c1	-1	u	-4%	7%	u	4
Cc1ccc(CCNC(=O)C2CCC(CNc3c(N4CCCC4)c(=O)c3=O)CC2)cc1 (stereo unspecified)	4	x	2%	-2%	u	-10
CCOC(=O)c1c[nH]c2c(Cl)c(Cl)ccc2c1=O	-1	-1%	-1%	2%	-34%	-20
O=C(NCC1CCCO1)c1ccc([N+](=O)[O-])o1 (stereo unspecified)	10	u	x	-13%	-3%	-4
COc1ccc(NC(=O)CCCn2c(=O)c3sccc3n(Cc3ccc(C)cc3C)c2=O)cc1	-6	-2%	2%	10%	8.3µM*	-14
COc1cc(/C=C(/C#N)c2ccccc2)ccc1Oc1ccc([N+](=O)[O-])cn1	11	4.7µM*	1%	22%	0.93µM*	5
CCOc1cc(C2C(C(=O)c3ccccc3)=C(C(=O)OC)Nc3nnnn32)ccc1O (stereo unspecified)	23*	3%	-2%	5%	u	33
O=C(Nc1nc2ccccc2[nH]1)c1ccc(Cl)c(S(=O)(=O)N2CCCC2)c1	33*	x	19%	10%	-104%	71
CCOC(=O)c1c(C)n(-c2ccc(OC)cc2)c2ccc(O)c(CN(C)C)c12	-4	u	-7%	6%	7.4µM*	-7
C[C@H](CCC(=O)O)[C@H]1CC[C@]2(C)[C@@H]3C(=O)C[C@H]4C(C)(C)[C@@H](O)CC[C@]4(C)[C@H]3C(=O)C[C@@]12C	x	x	x	0%	x	x
Cn1nnc(NC(=O)c2cccc([N+](=O)[O-])c2)n1	-1	16%	1%	-3%	28%	6
O[C@@H]1COC(Nc2ccc(N=Nc3ccccc3)cc2)C[C@@H]1O (stereo partly specified)	62*	132%	0%	-8%	103%	95*
COc1ccc(NS(=O)(=O)c2cc(NC(=O)Cn3cnc4c3c(=O)n(C)c(=O)n4C)ccc2C)cc1	-1	u	-1%	-3%	-32%	-11
O=C(O)c1cccc(N/N=C/c2ccc(OC(F)(F)F)cc2)c1	77*	336%	9%	2%	u	138*
Cc1cc2nc(CO)[nH]c2cc1C	0	19%	1%	0%	80%	21
CN(C)c1ccc(C2Nc3cccc4cccc(c34)N2)cc1	11	x	-19%	0%	3.7µM*	31
O=c1[nH]c(=S)n(-c2ccccc2)c(O)c1/C=N/N1CCCCC1c1cccnc1 (stereo unspecified)	2	2%	-7%	4%	74%	4
O=C(NCc1ccccc1)c1ccc2nnsc2c1	7	19%	5%	0%	3%	-1
COc1cccc(C2=NOC(C(=O)Nc3ccc4c(c3)OCO4)C2)c1 (stereo unspecified)	3	13%	-5%	x	2%	10
CCC(=O)Nc1cccc(NC(=S)NC(=O)c2cccc(C)c2)c1	60*	180%	-20%	-12%	145%	114*
N/C(=N\OCc1ccccc1)c1nonc1N	55*	227%	1%	x	u	99*
CCN(CC)S(=O)(=O)c1ccc(C)c(NC(=S)NC2CCCCC2)c1	-4	15µM*	-11%	-2%	u	-4
Cc1ccc(Cn2nnc3c(=O)n(Cc4cccc(C)c4)cnc32)cc1	9	u	-2%	-12%	-13%	-3
CCOc1ccc(C(=O)CSc2nnc3ccccn23)cc1	34*	x	4%	-5%	36%	58*
Cc1cccc(NC(=O)c2ccccc2NC(=O)c2ccco2)c1	13	u	x	25%	0%	-8
COc1cc2c(cc1OC)C(c1ccccc1)CC2=O (stereo unspecified)	1	5%	8%	-2%	2%	-9
CC(NC(=O)C(Cc1ccccc1)NC(=O)c1ccccc1)C(=O)O (stereo unspecified)	1	22%	10%	5%	82%	-4
CCCC[C@H]1C2=C3[C@@H](CC(C(=O)OC)=C[C@@H](C(=O)OC)[C@H]3C(C)(C)C2=O)n2c(=O)n(-c3ccccc3)c(=O)n21	-4	x	-7%	x	x	1
